NTR1 ag – NTR1 (human) agonism; activation, % at 20 µM; P30989; actives 0.17% (n = 330,000); NTR1-U2OS beta-arrestin-GFP spot imaging, agonist mode; AID 493036;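 active means activation at or above 40% of the spot to cytoplasm intensity ratio, with at least 20 cells analyzed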;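 further: 0% = DMSO without peptide and 100% = 100 nM NTR1 peptide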
Target sequence (P30989 whole entry, looked up): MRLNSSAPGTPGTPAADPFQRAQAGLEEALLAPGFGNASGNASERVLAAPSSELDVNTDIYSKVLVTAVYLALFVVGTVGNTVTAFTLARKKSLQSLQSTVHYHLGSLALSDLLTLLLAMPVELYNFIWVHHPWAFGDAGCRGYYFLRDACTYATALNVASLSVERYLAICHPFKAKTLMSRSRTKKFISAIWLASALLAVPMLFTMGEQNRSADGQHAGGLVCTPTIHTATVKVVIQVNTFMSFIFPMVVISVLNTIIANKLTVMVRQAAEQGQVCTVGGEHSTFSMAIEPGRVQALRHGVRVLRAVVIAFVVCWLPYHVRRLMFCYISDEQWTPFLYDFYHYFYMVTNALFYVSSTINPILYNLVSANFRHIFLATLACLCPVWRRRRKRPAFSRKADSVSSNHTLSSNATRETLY
MIN6 prolif – induces beta-cell replication in MIN6 cells. MIN6 cells proliferation, ATPlite luminescence, 48 h; cells starved in 0.2% serum; 100% = growth in 10% serum. proliferation, % at 10 µM. actives 0.29% (n = 330,000). AID 2380;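 active means compounds whose signal lies at least 3.5 SD above the mean of all wells on their plate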;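 further: 0% = DMSO-treated cells in low-serum medium and 100% = 10% serum control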
Platelet DG rel – platelet dense granule release activity; human platelet-rich plasma, SFLLRN dense granule ATP release, luminescence; inhibition, %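 (compounds screened at 7.5 µM in platelet-rich plasma)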; actives 0.22% (n = 300,000);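 active means mean replicate score, as percent of positive control, at or above 50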
GRK2 aptamer HTS – human GRK2 inhibition via aptamer displacement; bead flow cytometry, FAM-aptamer displacement from GRK2; inhibition of aptamer binding, % at 10 µM; actives 0.59% (n = 330,000); AID 488847;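 active means inhibition of aptamer binding above 40%, roughly 3 SD of noise, on plates passing a quality check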;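 further: median bead fluorescence of bound FAM aptamer so fluorescent compounds give negative values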
Numbers without * were called inactive. The list is not random: actives were taken first. Their share in the collection is about 1.2%.

`Cc1noc(C)c1NC(=O)Nc1ccc2c(c1)C(=O)N([C@H](C)CO)C[C@H](C)[C@@H](CN(C)S(=O)(=O)c1ccccc1)O2` gave NTR1 ag -2.4, MIN6 prolif -0.9 and GRK2 aptamer HTS 1.0.
O=C(CCc1ccccc1)OCCOC(=O)CCc1ccccc1 was read as NTR1 ag 0.1, MIN6 prolif 0.0, Platelet DG rel 3.1 and GRK2 aptamer HTS 4.0.
For COc1ccc(OC)c(NC(=O)COC(=O)CN(C)S(=O)(=O)c2ccc(C)cc2)c1 the results were NTR1 ag 0.8, MIN6 prolif -1.1, Platelet DG rel 11.4 and GRK2 aptamer HTS 100.0*.
For COc1cccc(C(=O)/C=C/Nc2cccc(O)c2)c1 the results were NTR1 ag -0.5, MIN6 prolif -4.7, Platelet DG rel 67.6* and GRK2 aptamer HTS 0.0.
`COc1ccc(C(=O)Nc2nc3ccccc3s2)c(OC)c1` gave NTR1 ag 3.2, MIN6 prolif -4.1, Platelet DG rel 82.8* and GRK2 aptamer HTS 0.0.
Screening N#Cc1c(NC(=O)CSc2nc(N)cc(=O)[nH]2)sc2c1CCCC2 returned NTR1 ag 3.3, MIN6 prolif -4.0, Platelet DG rel 5.7 and GRK2 aptamer HTS 3.0.
`CS(=O)(=O)c1ccc(C(=O)OCc2nnc(-c3ccc(Cl)cc3)o2)cc1[N+](=O)[O-]` gave NTR1 ag 41.4*, MIN6 prolif -6.8, Platelet DG rel -4.9 and GRK2 aptamer HTS 0.0.
Screening COCCOC(=O)c1c(NC(=O)CN(C)c2ccccc2)sc(C(N)=O)c1C returned NTR1 ag 1.1, MIN6 prolif -0.7, Platelet DG rel -0.1 and GRK2 aptamer HTS 4.0.
`Cc1ccc(CCNC(=O)C2CCN(S(=O)(=O)c3ccc4c(c3)NC(=O)C(C)S4)CC2)cc1` (configuration not stated) gave NTR1 ag 2.2, MIN6 prolif -4.6, Platelet DG rel -0.4 and GRK2 aptamer HTS 0.0.
O=C(/C=C/c1cc(Br)ccc1O)c1ccco1 was read as NTR1 ag 47.1*, MIN6 prolif -6.2, Platelet DG rel -5.3 and GRK2 aptamer HTS 1.0.
Screening C=CCC[C@@H](Cc1ccc(F)cc1)C(=O)OC[C@H](C)NC(=O)[C@@H](CC=C)CC(=O)N[C@@H](CO)Cc1ccccc1 returned NTR1 ag 3.9, MIN6 prolif -4.3 and GRK2 aptamer HTS 83.0*.
Screening COc1cccc(C(=O)OCn2nnc3ccccc3c2=O)c1OC returned NTR1 ag 2.2, MIN6 prolif 1.8, Platelet DG rel 2.5 and GRK2 aptamer HTS 0.0.
COc1ccc(CCNC(=O)CSc2nc(=O)n3cc(C)ccc3n2)cc1OC was read as NTR1 ag 0.4, MIN6 prolif -1.2, Platelet DG rel 10.0 and GRK2 aptamer HTS 0.0.
COc1ccc(/C=N/Nc2cc(OC)ncn2)cc1 was read as Platelet DG rel 52.3* and GRK2 aptamer HTS 2.0.
For CN(Cc1ccccc1F)C(=O)COc1ccc(C(=O)c2ccccc2)cc1 the results were NTR1 ag 1.2, MIN6 prolif 0.0, Platelet DG rel -2.9 and GRK2 aptamer HTS 0.0.
For COc1cc(/C(C)=N/NC(=O)c2cccc(S(=O)(=O)N3CCCC3)c2)cc(OC)c1OC the results were NTR1 ag 2.4, MIN6 prolif 2.2, Platelet DG rel -7.3 and GRK2 aptamer HTS 50.0*.
`C[C@H]1COC(=O)[C@H](CC(=O)OC(C)(C)C)C/C=C\C[C@@H](CC(=O)N[C@@H](CO)Cc2ccccc2)C(=O)N1` gave NTR1 ag -0.5, MIN6 prolif -1.1 and GRK2 aptamer HTS 0.0.
COc1cccc(NC(=O)c2ccc3c(c2)OCCO3)c1 was read as NTR1 ag -1.2, MIN6 prolif -4.0 and Platelet DG rel 52.0*.
COc1ccc(CN2C(=O)c3cccc4cccc2c34)cc1F was read as NTR1 ag 1.5, MIN6 prolif 0.4, Platelet DG rel -4.3 and GRK2 aptamer HTS 5.0.
`COc1ccc(/C=N/N=C(\N)c2nonc2N)cc1OC` gave NTR1 ag -0.5, MIN6 prolif -1.3, Platelet DG rel 4.1 and GRK2 aptamer HTS 0.0.
`C/C(=N/OC(=O)c1ccc(C)cc1)c1cccs1` gave NTR1 ag 0.9, MIN6 prolif -4.2, Platelet DG rel 59.1* and GRK2 aptamer HTS 2.0.
COc1ccc(NC(=O)C2CCCN(c3nn4c(=O)cc(C)nc4s3)C2)cc1 (configuration not stated) was read as NTR1 ag 0.5, MIN6 prolif 1.7, Platelet DG rel 103.7* and GRK2 aptamer HTS 0.0.
For CC(C)C[C@H](NC(=O)c1nc[nH]c1C(=O)NC(c1ccccc1)c1ccccc1)C(=O)OC(C)(C)C the results were NTR1 ag 21.6, MIN6 prolif -7.8 and Platelet DG rel -0.6.
Screening CN1CCN(c2ccc(NC(=O)c3cc4ccccc4o3)cc2)CC1 returned NTR1 ag -1.0, MIN6 prolif -3.9 and Platelet DG rel 0.7.
For O=C1COC(c2ccccc2)=CN1Cc1ccccc1 the results were NTR1 ag 2.2, MIN6 prolif -1.5 and Platelet DG rel 0.4.
For O=C1Nc2ccccc2S/C1=C\C(=O)N1CCCC1 the results were NTR1 ag -0.3, MIN6 prolif 0.2, Platelet DG rel 2.4 and GRK2 aptamer HTS 81.0*.
For Cc1ccnc2nc(C(=O)OCC(=O)Nc3ccc([N+](=O)[O-])cc3Br)nn12 the results were NTR1 ag -1.2, MIN6 prolif -2.3 and GRK2 aptamer HTS 4.0.
CCOC(=O)N1CCN(C2CCCN(C(=O)c3ccccc3N(C)C)C2)CC1 (configuration not stated) was read as NTR1 ag 0.9, MIN6 prolif -0.6, Platelet DG rel -12.0 and GRK2 aptamer HTS 3.0.
CC1(C)C(=O)OC(C(=O)c2ccc(Cl)cc2)C(C)(C)C1=O (configuration not stated) was read as NTR1 ag 2.0, MIN6 prolif -2.2, Platelet DG rel -7.0 and GRK2 aptamer HTS 100.0*.
Cc1ccc(C(=O)Nc2ccc(Cl)cn2)cc1S(=O)(=O)N1CCOCC1 was read as NTR1 ag -2.2, MIN6 prolif -2.7, Platelet DG rel 5.8 and GRK2 aptamer HTS 4.0.
Screening CCOc1ccccc1N(C)C(=O)c1nn(-c2ccc(OC)cc2OC)c(=O)c2ccccc12 returned NTR1 ag 1.2, MIN6 prolif -2.1, Platelet DG rel 5.4 and GRK2 aptamer HTS 0.0.
For Cc1ccc(-c2nc(N/N=C/c3cccnc3)c3ccccc3n2)cc1 the results were NTR1 ag 9.4, MIN6 prolif -3.7, Platelet DG rel 63.8* and GRK2 aptamer HTS 1.0.
CCOC(=O)[C@H]1[C@H]2COc3ccc(Cl)cc3[C@@H]2N2C(=O)CN(C)C(=O)[C@@]12C was read as NTR1 ag 0.6, MIN6 prolif -3.9 and GRK2 aptamer HTS 4.0.
O=C(NCCCN1CCOCC1)C1(c2ccccc2)CCCC1 was read as NTR1 ag -0.6, MIN6 prolif 1.2, Platelet DG rel 70.3* and GRK2 aptamer HTS 0.0.
`COc1ccc(N=Nc2n(C)c3ccccc3[n+]2C)cc1` gave Platelet DG rel 98.2*.
Screening CC(=O)Nc1ccc(S(=O)(=O)N(C)Cc2cnn(C)c2)cc1 returned NTR1 ag -0.1, MIN6 prolif 4.3, Platelet DG rel -11.1 and GRK2 aptamer HTS 0.0.
`CCOc1ccc(C(=O)CC(C(=O)O)N2CCCCC2)cc1` (configuration not stated) gave NTR1 ag -0.5, MIN6 prolif 0.5 and GRK2 aptamer HTS 43.0*.
